Bioassay records as filed in PubChem BioAssay.
PPC-1+TRAIL kill = compounds killing PPC-1 cancer cells with TRAIL present (potentiator screen, no TRAIL-free arm); PPC-1 cells + TRAIL, ATPLite viability luminescence; cell killing (% activity), % at 4 µM or 5 µM; 0.41% of 220,000 active;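 active means cell killing above 50% in the first pass at 4 µM, then a duplicate retest at 5 µM averaging 50% or more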;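 further: plate controls were cells with TRAIL plus DMSO for no effect and medium-only wells lacking cells for full effect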
SENP7 inh = blocks the human protease SENP7 | Q9BQF6 | inhibition, % at 5 µM | recombinant SENP7, Z-RLRGG-aminoluciferin luminescence, 40 min | 1.5% of 330,000 active;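 active means inhibition above about 50% at the single test dose, limit read from the data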;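 further: plate controls were DMSO with enzyme for no effect and no enzyme buffer wells for full effect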
SENP6 inh = inhibitors of human SENP6 protease; Recombinant SENP6 catalytic domain, aminoluciferin luminescence; 1.8% of 330,000 active; inhibition, % at 10 µM;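 active means inhibition above about 50% at the single tested dose, limit read from the data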;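 further: plate controls were DMSO wells with enzyme for no effect and DMSO wells lacking enzyme for full effect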
C8 TRAIL sens = sensitizes caspase-8 expressing cells to TRAIL. NB7+C8 cells + TRAIL, ATPlite viability luminescence. inhibition (viability loss, TRAIL sensitization), % at 10 µM. 1% of 360,000 active;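 active means compounds causing at least 50% loss of cell viability in the single-dose screen, relative to plate controls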
SENP8 block-1 = inhibitors of human SENP8 protease. Q96LD8. recombinant SENP8, Nedd8 substrate fluorescence. inhibition, % at 20 µM. 0.64% of 360,000 active. AID 602440; in the data active means inhibition mostly above about 40%, no sharp cut-off; inactive means mostly below about 27%
Target sequence (Q96LD8 whole entry, looked up): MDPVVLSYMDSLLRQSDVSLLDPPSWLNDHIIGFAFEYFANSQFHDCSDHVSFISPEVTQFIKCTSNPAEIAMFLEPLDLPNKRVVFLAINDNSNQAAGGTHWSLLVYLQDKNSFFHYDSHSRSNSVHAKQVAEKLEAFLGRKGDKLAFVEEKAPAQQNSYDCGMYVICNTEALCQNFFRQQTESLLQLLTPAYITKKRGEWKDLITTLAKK
SENP8 block-2 = blocks the human protease SENP8 | Q96LD8 | purified SENP8, Z-RLRGG-aminoluciferin cleavage, luminescence | inhibition, % at 10 µM | 1.2% of 330,000 active | AID 2540; in the data active means inhibition above about 50%
The depositor's hits bear a star; · = not tested or not shown; ! = not active in a repeat. An excerpt weighted towards active compounds, which were near 3% of everything screened.

SMILES | PPC-1+TRAIL kill | SENP7 inh | SENP6 inh | C8 TRAIL sens | SENP8 block-1 | SENP8 block-2
O=C1C(=Cc2cccn2-c2ccccc2)C(=O)c2ccccc21 | 14 | · | · | -19 | 23 | ·
CCN1CCN(Cc2ccc(NC(=O)c3ccc(C)c(NC(=O)C(=O)c4c[nH]c5ccccc45)c3)cc2C(F)(F)F)CC1 | -2 | 11 | -26 | 89* | -9 | -30
CCCCC(=O)Nc1nnc(CCc2ccccc2)s1 | · | 10 | 15 | -2 | -74 | -6
Cc1ccc(S(=O)(=O)c2nnn3c2nc(NC2CCN(Cc4ccccc4)CC2)c2ccccc23)cc1C | · | -3 | -2 | 88* | -334 | 0
Cc1ccc(-c2csc(NC(=O)C3=COCCO3)n2)cc1 | 13 | 59* | 70* | 12 | -11 | 33
CCOC(=O)C1=C(C)NC(C)=C(C(=O)OCC)C1C(=O)OCC(=O)N1CCCCC1C (configuration not stated) | · | -1 | -3 | 9 | -355 | 7
CCCc1cc(C(=O)Nc2ccccc2SC)no1 | 12 | 3 | 22 | -14 | 10 | 1
O=C(O)c1ccccc1NS(=O)(=O)c1ccc(N/N=C/c2cccc(O)c2O)c([N+](=O)[O-])c1 | · | · | · | 2 | 39* | ·
CCOC(=O)c1ccc(NC(=O)c2ccccc2[N+](=O)[O-])cc1 | 10 | -2 | -17 | 25 | 12 | -7
O=C(/C=C/c1ccc(Cl)cc1)NC(=S)Nc1ccccc1C(=O)O | -5 | 9 | -10 | -42 | -2 | 5
CCC1CCCCN1CCCNC(=O)CN1C(=O)COc2ccccc21 (configuration not stated) | · | -4 | -6 | 3 | 15 | 1
CC1OC(CC(=O)O)CC2=C1C(=O)c1c(O)cccc1C2=O (configuration not stated) | · | · | · | 92* | 89* | ·
O=S(=O)(Nc1cc(Sc2ncn[nH]2)c(O)c2ccccc12)c1ccccc1 | 39 | 72* | 79* | 27 | 31 | 25
CCCCC(CC)CN=C(N)NC(N)=NCCCCCCN=C(N)NC(N)=NCC(CC)CCCC (configuration not stated) | · | 8 | -49 | 95* | 11 | -39
COc1cccc(/C=C/C(=O)c2ccc3c(c2)OCCO3)c1OC | · | 4 | -22 | 71* | 9 | 4
Nc1nn2c(-c3ccccc3)cc(=O)[nH]c2c1N=Nc1ccc(O)cc1 | 33 | 7 | 12 | -3 | 63* | -2
O=C(O)CN(C1CCCCC1)S(=O)(=O)c1ccc(F)cc1 | 3 | 1 | 0 | -9 | 18 | -1
CN1C=CC=C/C1=C1\SC(=S)N(CC(=O)O)C1=O | 4 | -4 | 15 | -1 | 16 | -4
CCC1(c2ccc(Cl)cc2)NC(=O)N(Cc2ccc(C(=O)OC)cc2)C1=O (configuration not stated) | -8 | 6 | 12 | 9 | 2 | -1
CCN1CCN(Cc2ccc(NC(=O)c3ccc(C)c(NC(=O)c4cncc(-c5cccs5)c4)c3)cc2C(F)(F)F)CC1 | · | · | · | 70* | -9 | ·
CCN1CCN(Cc2ccc(NC(=O)c3cc(NC(=O)c4cncc(-c5ccc(C#N)cc5)c4)cc(OC)c3)cc2C(F)(F)F)CC1 | 0 | -6 | -15 | 94*! | 6 | -5
Cc1noc(NS(=O)(=O)c2ccc(NC(=O)c3cccc(S(=O)(=O)Nc4ccccc4F)c3)cc2)c1C | · | -3 | 8 | 5 | 7 | 5
O=C(Cn1cnc([N+](=O)[O-])n1)N/N=C/c1ccc(O)cc1O | 7 | 1 | -9 | 52* | 16 | 3
COc1ccc(-n2sc3ccccc3c2=O)cc1 | · | · | · | -7 | 23 | ·
O=C1C(N2CCOCC2)=C(n2nnc3ccccc32)C(=O)c2ccccc21 | 35 | 35 | 76* | 94* | 76* | 74*
COn1c(C)c(C(C)=O)c2c3no[n+]([O-])c3ccc21 | -10 | 2 | -26 | -13 | -75 | 7
CS(=O)(=O)c1nc(-c2ccc(Br)cc2)cc(-c2ccccc2)c1C#N | 31 | -1 | -38 | 88* | -89 | -9
Cc1nc([N+](=O)[O-])nn1C12CC3CC(CC(Cl)(C3)C1)C2 | -3 | 2 | 1 | -1 | 14 | -1
O=C(Nc1nnc(SCC(=O)N2CCOCC2)s1)c1ccccc1 | 71* | -2 | 20 | 75* | -8 | -1
